# A selection: hits, their analogues and other compounds. The true share with any hit is near 1.4%.
# CCHFV vOTU inh: blocks the CCHF virus ovarian tumor domain protease | inhibition, % at 11.5 µM | CCHFV vOTU protease, Pep-AMC fluorescence | 370,000 tested, 0.55% active; in the data active means inhibition above about 30%; further: 0% = vehicle wells with enzyme and 100% = no enzyme wells
# Sa RN4220 lethal: kills Staphylococcus aureus RN4220 | S. aureus RN4220 growth, OD600, 16 h | inhibition, % (test concentration not listed) | 330,000 tested, 0.33% active | AID 1259311; in the data active means inhibition above about 85%;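 further: plate controls were untreated cells for no effect and reference antibiotic for full effect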
# Mtb hypoxia inh: reduces hypoxia-regulated biosensor signal in M. tuberculosis. M. tuberculosis hypoxia-regulated fluorescent reporter, fluorescence. fluorescence inhibition, % (test concentration not listed). 300,000 tested, 0.1% active; in the data active means fluorescence inhibition mostly above about 23%, no sharp cut-off; inactive means mostly below about 17%
# PriA SSB inh: blocks PriA binding to SSB C-terminal tail. inhibition, % at 33 µM. AID 1272365. 430,000 tested, 0.6% active. AlphaScreen SSBct-PriA binding, biotinylated peptide; in the data active means inhibition mostly above about 37%, no sharp cut-off; inactive means mostly below about 20%;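 further: plate controls were negative control peptide for no effect and reference peptide for full effect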
# Sa ugtP lethal: growth inhibition of S. aureus ugtP deletion strain | growth inhibition, % (concentration not given with the values) | S. aureus RN4220 ugtP deletion, OD600 growth, 16 h | AID 1259309 | 330,000 tested, 0.54% active; in the data active means growth inhibition above about 68%;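 further: plate controls were untreated wells for no effect and antibiotic for full effect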
# Numbers without * were called inactive; i = inactive; x = no result shown; ! = not confirmed by another sample.
SMILES,CCHFV vOTU inh,Sa RN4220 lethal,Mtb hypoxia inh,PriA SSB inh,Sa ugtP lethal
CN1C=CC=C/C1=C(/C#N)c1nc(-c2ccccc2)cs1,x,x,x,99*,x
CC1CN(C)CCN1CC1CCN(S(=O)(=O)c2ccccc2)CC1 (centres undefined),x,x,x,-7,x
CCOC(=O)c1sc(NC(=O)COc2ccc(C)cc2C(C)(C)C)nc1C,x,x,x,-4,x
CC(=O)c1c(C)[nH]c(C(=O)NC2CCSc3c(F)cccc32)c1C (centres undefined),x,x,x,88*,x
Cc1cc(C)cc(NC(=O)CS(=O)(=O)c2cn(CC(=O)N3CCCC3)c3ccccc23)c1,x,x,x,50*,x
COc1ccc(N=Nc2cc(C)ccc2O)cc1,-5,-1,6,77*,11
CN(Cc1ccccc1)C(=O)NC1CCCCC1,-4,4,5,-10,-1
CCCCN1C(=N)N([C@@H](CCC)CN2CCC[C@H]2CN2C(N)=NC[C@H]2CC(C)C)C[C@H]1Cc1ccccc1,1,-2,1,7,6
CC(=O)Nc1cccc(-c2ccnc3c2CC(C)(C(=O)Nc2cccc(OC(F)(F)F)c2)O3)c1 (centres undefined),13,x,x,x,x
Cc1cccc(NC(=O)NCCc2ccc3c(c2)CCCN3C)c1,x,x,x,56*,x
Cc1cc(C(=O)O)ccc1-c1ccc(C=Nn2cnnc2)o1,x,4,-5,2,-5
Cc1cc(NC(=O)Cn2nc(C3CCN(S(C)(=O)=O)CC3)n(-c3cccs3)c2=O)no1,x,x,x,-15,x
O=C(CCCS(=O)(=O)c1ccc(F)cc1)Nc1nnc(-c2ccco2)o1,x,x,x,0,x
Cc1ccc(S(=O)(=O)NN=C2C(=O)C3(C)CCC2C3(C)C)cc1 (centres undefined),x,6,2,0,-1
CCCCNC(=O)C(=O)NN=Cc1ccc(C(=O)OC)cc1,x,4,13,-1,2
CCCc1nnc(NC(=O)CSc2nc3ccccc3[nH]2)s1,-7,5,-7,-20,7
CCCN1CCCc2cc(CCNS(=O)(=O)c3ccc(OCC)c(C)c3)ccc21,x,x,x,56*,x
Cc1nnc(NC(=O)CSc2ccc(-c3ccccn3)nn2)s1,x,4,68*,56*,-7
O=c1c2ccccc2nc(/C=C/c2ccccc2O)n1-c1ccccc1O,-6,x,x,x,x
Cc1ccc(Cl)c(OC(=O)c2ccc(N3CCOCC3)c([N+](=O)[O-])c2)c1,5,4,9,45*,-9
Cc1ccccc1-c1ccc(N2CCN(C(=O)COc3ccccc3)CC2)nn1,x,x,x,-5,x
O=C(Oc1c(CN2CCOCC2)cc(Cl)c2cccnc12)c1ccccc1Cl,-9,5,5,47*,-1
CCCN1CCCc2cc(CCNC(=O)c3ccccc3OC)ccc21,x,x,x,73*,x
Cc1ccc(Cn2ccc(NC(=O)c3cc(-c4ccc5c(c4)OCO5)on3)n2)cc1,x,3,5,-2,0
COc1ccccc1N1CCN(C(=O)C2CC2)CC1,-9,4,12,-4,9
SMILES,CCHFV vOTU inh,Sa RN4220 lethal,Mtb hypoxia inh,PriA SSB inh,Sa ugtP lethal
CC(C)C=NNC(=O)c1cccc(N2CCCC2=O)c1,x,4,-4,12,3
COc1ccc(Nc2nc(NN)nc(Nc3ccc(OC)cc3)n2)cc1,-11,6,2,100*,-9
CC1=C(C(=O)O)N2C(=O)C(NC(=O)c3nn(C)cc3Cl)C2SC1 (centres undefined),2,4,x,-8,7
O=C(Nc1ccc(Cl)c(Cl)c1)OCc1cccnc1,14,100*,9,-16,100*
CCCN1CCCc2cc(CCNC(=O)CC(C)(C)C)ccc21,x,x,x,58*,x
Cc1ccc(C)c(N2CCN(S(=O)(=O)c3ccc4c(c3)NC(=O)CC(=O)N4)CC2)c1,10,23,-3,8,90*
CCOc1ccc(-c2nc(C#N)c(N3CCCCCC3)o2)cc1,-22,3,11,93*,30
Cc1nc(N2C(=O)C(=O)C(=C(O)c3ccccc3)C2c2ccco2)sc1C (centres undefined),x,3,9,-19,-1
CC(C)(C)c1ccc(C(=O)N/C(=C/c2ccco2)C(=O)NCCCn2ccnc2)cc1,x,x,x,63*,x
CCN(CC)CCNC(=O)c1cc(OC)c(OC)c(OC)c1,x,x,x,-9,x
Cc1nc2sccn2c(=O)c1NC(=O)c1cccs1,x,x,x,-14,x
CCOC(=O)C1=C(C)NC2=C(C(=O)c3ccccc32)C1c1cccc2ccccc12 (centres undefined),-4,-2,8,-1,34
COc1ccccc1N(C[C@@H](O)CN(c1ccc(F)cc1)S(C)(=O)=O)S(=O)(=O)c1ccccc1,x,x,x,-7,x
CO/N=C/c1ccc(Sc2ccccc2)c([N+](=O)[O-])c1,-3,x,x,x,x
NNC(=O)c1nc[nH]c1C(=O)Nc1ccccn1,-1,x,x,59*!,x
CC(C)C(=O)Nc1ccc(S(=O)(=O)NCC2CCN(c3nccnc3C#N)CC2)cc1,x,x,x,-22,x
CCN1CCN(C(=O)NC(C(=O)NC2C(=O)N3C(C(=O)O)=C(CSc4nnnn4C)CSC23)c2ccc(O)cc2)C(=O)C1=O (centres undefined),x,101*,25,x,100*
O=C(O)c1ccc(O)c2ncccc12,-2,x,x,x,x
Oc1cccc(Nc2c3ccccc3nc3ccccc23)c1,-108,x,x,5,x
Cc1ccc(C(=O)Nc2ccc(C(=O)NN=Cc3ccncc3)cc2)cc1,x,3,-6,x,1
COC(=O)C1C(O)C(C)C(O)C(C)C=CC=C(C)C(=O)Nc2c(C)c(OC(C)=O)c3c(c2O)C(=O)C(C)=C2OCOC(=C23)C(C)=CC(C)(O)C(O)C(C)C1O (centres undefined),x,99*,x,0,100*
COc1ccc(-c2n[nH]c(C(F)(F)F)c2-c2cc3ccccc3o2)c(O)c1,10,100*,7,22,100*
O=C(O)C1Nc2c(O)cc(Cl)c([N+](=O)[O-])c2C2C=CCC12 (centres undefined),35*,27,18,98,-20
O=C(CN1C(=O)NC2(CCOc3ccccc32)C1=O)Nc1nc(-c2ccccn2)cs1 (centres undefined),x,x,x,111*,x
O=C(CNCc1ccccn1)N1CCc2ccccc2C1,-19,-5,-5,78*,-8
SMILES,CCHFV vOTU inh,Sa RN4220 lethal,Mtb hypoxia inh,PriA SSB inh,Sa ugtP lethal
CC(=O)Nc1ccc(-n2c(N)c(C(=O)NC3CCCC3)c3nc4ccccc4nc32)cc1,x,x,x,5,x
O=c1ccnc(SCc2ccc(O)c3ncccc23)[nH]1,x,x,x,106*,x
C=CCn1c(O)c(C=NNC(=O)c2ccncc2)c(=O)[nH]c1=O,x,x,x,-7,x
O=C(Cc1cccc2ccccc12)N/N=C/c1ccc(Sc2cccc3cccnc23)o1,1,x,x,i,x
CC(=NNC(=O)C1COc2ccccc2O1)c1ccccn1 (centres undefined),x,6,-4,61*,-8
O=C(O)CSc1nnc(-c2cccs2)o1,x,x,x,-19,x
COc1cccc(C2C(=C(O)c3ccc4c(c3)OCCO4)C(=O)C(=O)N2Cc2cccnc2)c1 (centres undefined),x,x,x,-6,x
O=S(=O)(c1ccc(Cl)cc1)c1nc(-c2cccs2)oc1N1CCOCC1,x,x,x,44*,x
